This note sets out measurements from the antibiotic and cytotoxicity screens of Wong et al. (2023).

Out of some 39,000 compounds screened, about 3,300 (8.5%) were called active. The sample holds actives, similar compounds and a random draw of the others, so the mix is not that of the screen.

For the test, the system named is HepG2. In words: cytotoxicity call (relative viability < 0.9). The following applies: 10 µM.
Take `C[C@H](CO)N1C[C@H](C)[C@@H](CN(C)Cc2ccc(C(=O)O)cc2)Oc2ccc(NS(=O)(=O)c3cn(C)cn3)cc2CC1=O`: the cytotoxicity call was “inactive”. Take `C[C@@H]1CN([C@H](C)CO)C(=O)c2cccc(NC(=O)c3cnccn3)c2O[C@H]1CN(C)Cc1ccccc1`: the cytotoxicity call is “active”. Consider `C[C@H](CO)N1C[C@H](C)[C@H](CN(C)Cc2ccc(Oc3ccccc3)cc2)Oc2cc(Br)ccc2S1(=O)=O`, for which the cytotoxicity call is “inactive”.

Consider `NNC(=O)c1cccc(C(F)(F)F)n1`, for which the cytotoxicity call was “inactive”. For `C[C@H](CO)N1C[C@H](C)[C@H](CN(C)Cc2ccc(-c3ccccc3)cc2)Oc2ccc(NS(=O)(=O)c3ccc(F)cc3)cc2C1=O`, the cytotoxicity call was “inactive”. In the case of `Cc1nc2ccc([N+](=O)[O-])cc2s1`, the cytotoxicity call was “inactive”.

Turning to `Cc1ccc(NC2=CC(=O)C[C@H](c3ccc(Cl)cc3)C2)cc1`, the cytotoxicity call is “inactive”.

Regarding `C[C@H](CO)N1C[C@H](C)[C@H](CN(C)S(=O)(=O)c2cn(C)cn2)Oc2ccc(NS(=O)(=O)c3ccc(F)cc3)cc2C1=O`, the cytotoxicity call is “inactive”.

On to `C[C@H](CO)N1C[C@H](C)[C@H](CN(C)Cc2ccccc2)OCCCC[C@H](C)Oc2ccc(NC(=O)Nc3ccc(C(F)(F)F)cc3)cc2C1=O`, for which the cytotoxicity call is “active”. With `C[C@H](CO)N1C[C@H](C)[C@H](CN(C)C(=O)Nc2ccccc2C(F)(F)F)OCc2cn(nn2)CCCC1=O`, the cytotoxicity call is “inactive”. As for `COc1cc(OC)cc(C(=O)Nc2nc(-c3ccc4c(c3)CCN4C(=O)CN3CCOCC3)cs2)c1`, the cytotoxicity call is “inactive”. For the compound `C[C@@H]1CN([C@@H](C)CO)C(=O)c2cc(NC(=O)Nc3ccccc3)ccc2O[C@@H](C)CCCCO[C@@H]1CN(C)Cc1ccccc1`, the cytotoxicity call was “inactive”. `C[C@H](CO)N1C[C@H](C)[C@@H](CN(C)Cc2ccc(-c3ccccc3)cc2)Oc2ccc(NC(=O)Nc3cccc4ccccc34)cc2C1=O`: the cytotoxicity call was “inactive”. With `C[C@@H]1CCCCO[C@H](CN(C)CC2CC2)[C@@H](C)CN([C@H](C)CO)C(=O)c2cc(NC(=O)Nc3ccc4c(c3)OCO4)ccc2O1`, the cytotoxicity call is “inactive”.

In the case of `C[C@H]1CCCCO[C@H](CN(C)Cc2ccc(C(F)(F)F)cc2)[C@@H](C)CN([C@@H](C)CO)C(=O)c2cc(NS(=O)(=O)c3ccccc3)ccc2O1`, the cytotoxicity call was “inactive”. As for `Cc1noc(C)c1NC(=O)Nc1ccc2c(c1)CC(=O)N([C@@H](C)CO)C[C@@H](C)[C@H](CN(C)C(=O)Nc1cccc3ccccc13)O2`, the entry is “active”. `CO[C@H]1CN(C)C(=O)c2cc(NC(=O)Nc3cccc(F)c3)ccc2OC[C@H](C)N(C(=O)Nc2c(C)noc2C)C[C@H]1C`: the cytotoxicity call was “inactive”. As to `C[C@@H]1CCCCO[C@H](CN(C)C(=O)Nc2ccc(F)cc2)[C@H](C)CN([C@H](C)CO)C(=O)c2cc(NC(=O)Nc3ccc(C(F)(F)F)cc3)ccc2O1`, the cytotoxicity call was “inactive”. In the case of `C[C@@H]1CN([C@H](C)CO)C(=O)Cc2cc(NC(=O)Nc3cccc4ccccc34)ccc2O[C@@H]1CN(C)Cc1ccc(C(=O)Nc2ccccc2N)cc1`, the cytotoxicity call is “inactive”. As to `COc1ccc(S(=O)(=O)N(C)C[C@@H]2Oc3ccc(N(C)C)cc3C(=O)N([C@H](C)CO)C[C@H]2C)cc1`, the cytotoxicity call was “inactive”. `NCCNc1cccc2ccccc12`: the cytotoxicity call is “inactive”.

For `C[C@@H]1CCCCO[C@@H](CN(C)C(=O)c2ccccc2)[C@@H](C)CN([C@H](C)CO)C(=O)c2cc(NC(=O)Nc3cccc4ccccc34)ccc2O1`, the cytotoxicity call was “inactive”.

Take `COC(=O)[C@@H](Cc1ccccc1)N[C@H](/C=C/C1CC1)[C@@H](O)CCn1cc(-c2cccc(/C=C/C(=O)NO)c2)nn1`: the cytotoxicity call is “inactive”. With `C[C@H](CO)N1C[C@H](C)[C@H](CN(C)Cc2ccc(Oc3ccccc3)cc2)Oc2c(NS(=O)(=O)c3ccc(F)cc3)cccc2C1=O`, the cytotoxicity call is “inactive”.

Turning to `COc1ccc(NC(=O)N(C)C[C@@H]2Oc3ccc(NS(C)(=O)=O)cc3CC(=O)N([C@@H](C)CO)C[C@@H]2C)cc1`, the cytotoxicity call was “inactive”. For the compound `C[C@H](CO)N1C[C@H](C)[C@H](CN(C)Cc2ccc(-c3ccccc3)cc2)Oc2ccc(NC(=O)C3CC3)cc2C1=O`, the cytotoxicity call was “inactive”. As for `C[C@@H]1CCCCO[C@H](CN(C)Cc2ccc(C(=O)Nc3ccccc3N)cc2)[C@@H](C)CN([C@H](C)CO)C(=O)c2cc(NC(=O)c3ccccc3)ccc2O1`, the cytotoxicity call is “active”.

For `CN(C)C=C(C=[N+](C)C)c1[nH]ncc1N`, the cytotoxicity call was “inactive”.

`COC(=O)CNC(=O)c1ccc(F)cc1`: the cytotoxicity call was “inactive”. Turning to `O=C(C[C@H]1C=C[C@H](NC(=O)CN2CCOCC2)[C@@H](CO)O1)NCc1cccc(F)c1`, the cytotoxicity call was “inactive”. Consider `C[C@H](CO)N1C[C@H](C)[C@H](CN(C)Cc2ccc(Oc3ccccc3)cc2)Oc2c(NC(=O)c3nc4ccccc4s3)cccc2C1=O`, for which the cytotoxicity call is “inactive”. As to `C[C@H](CO)N1C[C@H](C)[C@@H](CN(C)Cc2ccc(Oc3ccccc3)cc2)Oc2ccc(NC(=O)CCCN(C)C)cc2CC1=O`, the cytotoxicity call was “inactive”.

For the compound `C[C@@H]1CN([C@@H](C)CO)C(=O)c2cc(NC(=O)Nc3ccc(C(F)(F)F)cc3)ccc2O[C@H]1CN(C)Cc1ccc(C(F)(F)F)cc1`, the cytotoxicity call is “active”. `CC(C)NC(=O)Nc1ccc2c(c1)CC(=O)N([C@H](C)CO)C[C@@H](C)[C@@H](CN(C)Cc1ccc3c(c1)OCO3)O2`: the cytotoxicity call was “inactive”.

As to `CCOC(=O)C1=C(COCCN)NC(C)=C(C(=O)OC)C1c1ccccc1Cl.O=S(=O)(O)c1ccccc1` (stereo not drawn), the cytotoxicity call is “active”. With `C[C@@H]1CN([C@H](C)CO)C(=O)c2cccc(NC(=O)Nc3ccccc3)c2O[C@H]1CN(C)C(=O)Nc1ccc(C(F)(F)F)cc1`, the cytotoxicity call was “inactive”. Take `O=C(NC[C@@H](O)CO)[C@]1(Cc2ccccc2)N=C(c2ccc(OCCCO)cc2)O[C@@H]1c1ccccc1`: the cytotoxicity call is “inactive”. Under `O=c1oc2ccccc2c(O)c1Cc1c(O)c2ccccc2oc1=O` stands “inactive”; under `O=S1(=O)C[C@H](NCCO)[C@@H](O)C1`, “inactive”; under `Nc1ccc(-n2cc(CCC(=O)NO)nn2)cc1`, “inactive”. As for `CCOC(=O)C(CCc1ccccc1)NC1CCc2ccccc2N(CC(=O)O)C1=O.Cl` (stereo not drawn), the cytotoxicity call was “inactive”. As for `Cn1c(=O)c2c(ncn2CC(=O)N2CCN(c3ccccc3)CC2)n(C)c1=O`, the cytotoxicity call is “inactive”. As for `C[C@@H]1CN([C@H](C)CO)C(=O)c2cccc(NC(=O)C3CCOCC3)c2O[C@@H]1CN(C)Cc1ccc(C(=O)O)cc1`, the cytotoxicity call is “inactive”. Turning to `C[C@@H]1CN([C@H](C)CO)C(=O)c2cccc(NC(=O)c3nc4ccccc4s3)c2O[C@@H]1CN(C)CC1CCCCC1`, the cytotoxicity call is “inactive”. Under `O=C(C[C@H]1CC[C@H](NC(=O)c2cccnc2)[C@@H](CO)O1)NCCN1CCCCC1` stands “inactive”. `COc1ccc(S(=O)(=O)Nc2ccc3c(c2)CC(=O)N([C@@H](C)CO)C[C@H](C)[C@@H](CN(C)C(=O)Nc2c(C)noc2C)O3)cc1`: the cytotoxicity call is “inactive”.

For the compound `Cc1ccc(S(=O)(=O)Nc2ccc3c(c2)C(=O)N([C@H](C)CO)C[C@H](C)[C@H](CN(C)CC2CCCCC2)OCCCC[C@@H](C)O3)cc1`, the cytotoxicity call was “inactive”. As for `C[C@@H]1CN([C@@H](C)CO)C(=O)Cc2cc(NS(=O)(=O)c3ccc(F)cc3)ccc2O[C@@H]1CN(C)Cc1ccc(Oc2ccccc2)cc1`, the entry is “active”; as for `C[C@@H]1CN([C@H](C)CO)C(=O)Cc2cc(NS(C)(=O)=O)ccc2O[C@@H]1CN(C)C(=O)Nc1ccc2c(c1)OCO2`, “inactive”. As for `COc1ccc(S(=O)(=O)Nc2ccc3c(c2)CC(=O)N([C@H](C)CO)C[C@@H](C)[C@@H](CN(C)Cc2ccc(Cl)c(Cl)c2)O3)cc1`, the entry is “active”.

As to `Cc1noc(C)c1NC(=O)Nc1cccc2c1O[C@@H](CN(C)Cc1ccc(-c3ccccc3)cc1)[C@@H](C)CN([C@H](C)CO)C2=O`, the cytotoxicity call is “inactive”. On to `NS(=O)(=O)c1ccc(NC(=O)C2CC2)cc1`, for which the cytotoxicity call was “active”. With `C[C@H](CO)N1C[C@H](C)[C@H](CN(C)Cc2ccc(C(F)(F)F)cc2)Oc2ccc(NC(=O)NC3CCCCC3)cc2C1=O`, the cytotoxicity call is “inactive”.

Consider `C[C@@H]1CN([C@H](C)CO)C(=O)c2cc(NC(=O)Nc3ccccc3)ccc2O[C@@H](C)CCCCO[C@H]1CN(C)Cc1ccc(C(F)(F)F)cc1`, for which the cytotoxicity call was “active”.

Turning to `COc1cccc(S(=O)(=O)Nc2ccc3c(c2)OC[C@H](C)N(C(=O)Cc2cccnc2)C[C@H](C)[C@@H](OC)CN(C)C3=O)c1`, the cytotoxicity call is “inactive”. Under `CN(C)CCCN1c2ccccc2Sc2ccc(Cl)cc21.Cl` stands “active”; under `COc1ccc2cc1/C=C\NC(=O)[C@H](Cc1ccccc1)NC(=O)[C@@H]1[C@H](CCN1C(=O)[C@@H](NC(=O)[C@@H](C)N(C)C)C(C)C)O2`, “inactive”. On to `CCc1c(C)[nH]c2ncnn2c1=O`, for which the cytotoxicity call is “inactive”.
